Assay outcomes (PubChem)
This is a sample that favours compounds with a hit; in the whole collection about 0.73% have one here.
Yp Topo-I inh = Yersinia pestis topoisomerase I inhibitors, primary screen, biochemical, cleavage product accumulation, plate reader, single point | DNA topoisomerase I (Yersinia pestis CO92) | Y. pestis Topo-I cleavage product accumulation | activity, % at 10 µM | 360,000 tested, 0.064% active | AID 504884, 2011; in the data active = activity above about 50%, passing the limit was not always enough
BioA inh = M. tuberculosis BioA enzyme inhibitors, primary screen, biochemical, plate reader, single point, HTS. 7,8-diaminopelargonic acid synthase BioA (Mycobacterium tuberculosis). purified M. tuberculosis BioA enzyme. inhibition, % at 9.99 µM. 360,000 tested, 0.096% active. AID 602481, 2012; in the data active = inhibition above about 40%
TcdB inh = TcdB glycohydrolase inhibitors, primary screen, biochemical, single point, plate reader | Toxin B (Clostridioides difficile), P18177 | TcdB glycohydrolase enzymatic assay | inhibition, % at 9.99 µM | 350,000 tested, 0.24% active | AID 652162, 2013; in the data active = inhibition above about 10%
Target sequence (P18177 whole entry, looked up): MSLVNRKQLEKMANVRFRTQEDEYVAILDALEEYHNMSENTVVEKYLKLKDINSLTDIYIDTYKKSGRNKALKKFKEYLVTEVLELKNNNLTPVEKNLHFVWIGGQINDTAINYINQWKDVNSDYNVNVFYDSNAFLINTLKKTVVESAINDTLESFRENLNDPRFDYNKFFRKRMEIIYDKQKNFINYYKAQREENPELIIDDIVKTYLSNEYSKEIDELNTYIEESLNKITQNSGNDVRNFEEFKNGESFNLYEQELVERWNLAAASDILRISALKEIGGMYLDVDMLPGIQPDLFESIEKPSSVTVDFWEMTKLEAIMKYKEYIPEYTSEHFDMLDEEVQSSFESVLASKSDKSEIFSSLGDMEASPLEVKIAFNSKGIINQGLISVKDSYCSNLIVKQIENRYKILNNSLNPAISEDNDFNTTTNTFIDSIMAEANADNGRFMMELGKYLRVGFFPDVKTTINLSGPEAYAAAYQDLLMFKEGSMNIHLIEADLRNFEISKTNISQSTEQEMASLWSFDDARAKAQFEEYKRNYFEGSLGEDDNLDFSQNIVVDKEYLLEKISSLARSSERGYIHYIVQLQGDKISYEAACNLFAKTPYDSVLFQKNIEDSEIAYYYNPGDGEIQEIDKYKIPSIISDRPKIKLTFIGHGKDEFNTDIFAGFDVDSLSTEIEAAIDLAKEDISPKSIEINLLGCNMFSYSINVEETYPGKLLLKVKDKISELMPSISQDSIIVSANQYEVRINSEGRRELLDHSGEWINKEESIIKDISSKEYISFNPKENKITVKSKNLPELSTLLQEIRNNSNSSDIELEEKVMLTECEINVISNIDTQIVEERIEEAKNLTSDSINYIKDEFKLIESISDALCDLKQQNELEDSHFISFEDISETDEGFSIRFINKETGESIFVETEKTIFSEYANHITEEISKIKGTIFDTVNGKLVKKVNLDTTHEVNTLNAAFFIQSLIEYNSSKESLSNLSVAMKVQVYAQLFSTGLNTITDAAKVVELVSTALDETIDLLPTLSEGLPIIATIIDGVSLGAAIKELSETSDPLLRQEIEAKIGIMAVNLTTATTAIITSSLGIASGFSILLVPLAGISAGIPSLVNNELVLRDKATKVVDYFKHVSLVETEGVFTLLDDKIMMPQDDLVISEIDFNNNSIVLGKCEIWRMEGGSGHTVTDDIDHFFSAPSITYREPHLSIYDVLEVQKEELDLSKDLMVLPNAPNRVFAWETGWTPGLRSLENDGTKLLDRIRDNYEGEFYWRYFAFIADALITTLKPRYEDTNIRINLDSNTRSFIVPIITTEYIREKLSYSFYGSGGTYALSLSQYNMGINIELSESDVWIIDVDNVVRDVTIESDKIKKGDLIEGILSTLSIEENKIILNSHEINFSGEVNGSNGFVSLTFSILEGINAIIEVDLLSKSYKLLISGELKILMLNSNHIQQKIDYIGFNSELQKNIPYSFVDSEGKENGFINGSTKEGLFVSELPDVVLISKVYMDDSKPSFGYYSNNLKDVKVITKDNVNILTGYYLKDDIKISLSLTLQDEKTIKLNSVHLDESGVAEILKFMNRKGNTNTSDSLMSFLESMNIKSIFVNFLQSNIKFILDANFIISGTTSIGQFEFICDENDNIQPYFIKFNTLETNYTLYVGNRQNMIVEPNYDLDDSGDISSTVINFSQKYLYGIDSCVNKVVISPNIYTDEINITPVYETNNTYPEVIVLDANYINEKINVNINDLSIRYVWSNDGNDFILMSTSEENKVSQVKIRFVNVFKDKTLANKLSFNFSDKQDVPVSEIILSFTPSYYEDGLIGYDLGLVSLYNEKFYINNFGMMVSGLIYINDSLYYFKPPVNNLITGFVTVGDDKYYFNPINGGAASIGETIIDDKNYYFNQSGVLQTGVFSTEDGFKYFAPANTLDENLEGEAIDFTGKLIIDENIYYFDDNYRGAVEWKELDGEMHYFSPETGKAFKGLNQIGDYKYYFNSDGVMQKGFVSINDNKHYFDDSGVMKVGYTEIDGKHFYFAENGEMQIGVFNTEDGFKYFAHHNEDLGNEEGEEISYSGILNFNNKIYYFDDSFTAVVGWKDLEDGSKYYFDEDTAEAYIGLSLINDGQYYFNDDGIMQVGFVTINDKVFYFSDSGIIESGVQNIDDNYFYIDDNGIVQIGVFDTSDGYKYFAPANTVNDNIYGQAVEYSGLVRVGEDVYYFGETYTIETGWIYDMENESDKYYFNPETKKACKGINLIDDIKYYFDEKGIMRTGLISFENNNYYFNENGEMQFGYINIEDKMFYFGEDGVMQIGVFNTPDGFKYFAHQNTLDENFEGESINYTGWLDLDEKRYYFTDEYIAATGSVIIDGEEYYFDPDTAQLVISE
BH1578 lux ind = inducers of Vibrio cholerae quorum light production without autoinducers, primary screen, BH1578 luxS cqsA deficient, single point. V. cholerae BH1578 lux reporter, luminescence, 6 h. activation, % at 18.7 µM. 350,000 tested, 0.16% active; in the data active = activation mostly above about 9.7%, no sharp cut-off
VHR inh abs = VHR1 phosphatase inhibitors, primary screen, biochemical, absorbance, uHTS | Dual specificity protein phosphatase 3 (Homo sapiens), P51452 | recombinant VHR phosphatase, pNPP absorbance | inhibition, % at 13.3 µM | 290,000 tested, 0.52% active; in the data active = inhibition above about 50%
Starred values were filed as active, the others as inactive; i = inactive; x = no result shown.

SMILES	Yp Topo-I inh	BioA inh	TcdB inh	BH1578 lux ind	VHR inh abs
CC1CC(=O)N(c2ccc(NCCc3ccc(O)cc3)c([N+](=O)[O-])c2)C1=O (stereo not drawn)	-2	4	12*	0	12
CCCCC(NC(=O)CCc1c(C)c2cc3c4c(oc3c(C)c2oc1=O)CCCC4)C(=O)O (stereo not drawn)	11	-1	-4	-1	58*
COc1cccc(-c2ccc3c(c2)[C@H]2[C@H](CCN2C(=O)C2CCCC2)[C@H](CO)N3)c1	x	x	1	x	x
CCOc1ccc(S(=O)(=O)N2CCOCC2)cc1NC(=O)C1=COCCO1	-3	0	-1	i	x
Cc1ccc(C(=O)Nc2ccc(N3CCCC3)cc2)cc1	1	-1	0	0	12
CN(C)CC#Cc1ccc([C@H]2[C@H](CO)N3CCCCN(C(=O)C4CCCC4)C[C@@H]23)cc1	x	2	1	x	x
C[C@H](CO)N1C[C@H](C)[C@H](CN(C)Cc2ccc(F)cc2)OCc2ccccc2-c2ccccc2C1=O	x	-3	2	x	x
CN(CCN1CCOCC1)C(=O)CC1C(=O)NCCN1Cc1ccccc1C(F)(F)F (stereo not drawn)	-5	-4	19*	0	36
C[C@H]1CN([C@@H](C)CO)C(=O)c2cccc(NS(=O)(=O)c3cccs3)c2O[C@H]1CN(C)C(=O)NC1CCCCC1	x	-1	0	x	x
CC1CCCN(C(=O)c2ccc3nc[nH]c3c2)C1 (stereo not drawn)	2	x	x	0	52*
COCCNC(=O)C[C@@H]1CC[C@H]2[C@@H](COC[C@H](O)CN2C(=O)Nc2ccc3c(c2)OCO3)O1	x	-2	0	x	x
C=CCc1c(C)nc(SC)nc1Nc1ccc(C(C)=O)cc1	4	54*	x	i	21
Cc1cccc(C(=O)NCc2nnc(SCC(=O)NC3=NCCS3)n2C)c1	-5	-4	2	-1	-3
COc1ccc(NC(=O)N(C)C[C@H]2OCCCC[C@@H](C)Oc3ccc(NS(C)(=O)=O)cc3C(=O)N([C@@H](C)CO)C[C@H]2C)cc1	x	2	0	x	x
Nc1ncnc2[nH]c(=S)[nH]c12	5	1	15*	-2	x
Cc1ccc(OCc2cc(C(=O)N3CCc4sccc4C3)no2)cc1C	54*	-1	0	-1	-8
O=C(C[C@H]1CC[C@@H]2[C@H](COC[C@@H](O)CN2Cc2cccc(C(F)(F)F)c2)O1)NCCc1ccccc1	x	-1	-6	x	x
CC(=O)Oc1cccc2c1C(=O)C1CC=CC(OC(C)=O)C1C2=O (stereo not drawn)	61*	x	-1	x	x
CSc1ccc(/C=N/NC(=O)c2ccc(O)cc2)cc1	-6	x	1	i	60*
Cc1ccc(S(=O)(=O)N2CC(CBr)=CCC2c2ccccc2)cc1 (stereo not drawn)	x	x	16*	x	x
COCC(=O)Nc1ccc2c(c1)C(=O)N(C)C[C@H](OC)[C@H](C)CN(Cc1ccccc1F)[C@H](C)CO2	x	-2	-1	x	x
COCCNC(=O)c1cc2c(c(-c3cccc(C4=CCCCC4)c3)n1)[C@H](CCO)N([S@@](=O)C(C)(C)C)C2	x	x	1	x	x
CCCCC(NC(=O)Cc1c(C)c2cc3c4c(oc3c(C)c2oc1=O)CCCC4)C(=O)O (stereo not drawn)	12	1	1	-2	52*
CC1(C)CC(=O)C=C(c2ccc(COC(=O)/C=C/c3ccccc3)cc2)C1=O	56*	0	0	i	x
Cc1ccccc1OCC(=O)Nc1ccc(S(=O)(=O)Nc2ccccn2)cc1	8	2	x	i	0
SMILES	Yp Topo-I inh	BioA inh	TcdB inh	BH1578 lux ind	VHR inh abs
CCN1CCN(C(=S)NCCc2ccccc2)CC1	12	1	x	13	57*
CCOC(CCNC(=O)c1cn(CCOC)c(=O)c2c1c1ccccc1n2C)OCC	-7	-1	21*	0	-19
CCOCCCNC(=O)C(NC(=O)c1ccc(NC(C)=O)cc1)c1ccc(C)cc1 (stereo not drawn)	-7	x	0	0	-5
Cc1cc(C(=O)CSc2nc(N)cc(=O)[nH]2)c(C)n1CC1CCCO1 (stereo not drawn)	1	-3	12*	i	x
FC(F)(F)c1nc(NCc2ccccc2)c2nnn(Cc3ccccc3)c2n1	-2	1	1	1	9
COc1ccccc1OC(C)C(=O)Nc1ccc2c(c1)OCCO2 (stereo not drawn)	4	0	0	0	56*
COc1cc(OC)c(C(=O)Nc2cc(Cl)ccc2-n2cncn2)cc1OC	-3	-1	2	-1	x
Cc1n[nH]c(C)c1N1C(=O)c2cccc3c(Br)ccc(c23)C1=O	-3	1	x	x	-20
CSc1ccc(/C=N/NC(=O)CN2CCN(Cc3ccc(Cl)cc3)CC2)cc1	31	x	-1	0	12
C[C@@H]1CN([C@H](C)CO)C(=O)c2c(c3ccccc3n2C)-c2ccccc2CO[C@H]1CN(C)C(=O)C1CC1	x	3	-6	x	x
O=C(NCCC1CCCCN1S(=O)(=O)c1ccccc1)C(=O)NCc1ccccc1F (stereo not drawn)	4	1	2	-1	x
O=C(C[C@@H]1C[C@H]2c3cc(NC(=O)c4ccc5c(c4)OCO5)ccc3O[C@H]2[C@H](CO)O1)NCc1cccc(F)c1	x	4	18*	x	x
Cc1cc(C(=O)NNC(=O)COc2ccccc2Cl)n[nH]1	-3	0	2	0	51*
COC(=O)c1ccc(CN2CCCC(C(=O)Nc3cccc(-n4cccn4)c3)C2)cc1 (stereo not drawn)	13	-1	1	0	52*
C[C@H](NC(=O)c1cc2c(cn1)[nH]c1ccccc12)C(=O)O	-3	3	0	i	57*
CC1(C)CC(=O)C=C(Nc2ccc(O)cc2)C1	-1	1	25*	i	x
C[C@H]1CN([C@@H](C)CO)C(=O)c2cc(NC(=O)C3CCCCC3)ccc2O[C@@H]1CN(C)C(=O)Nc1ccc(C(F)(F)F)cc1	x	3	0	x	x
Cn1cnc(S(=O)(=O)N2C[C@H](O)COC[C@@H]3O[C@@H](CC(=O)NCc4ccc(F)cc4)CC[C@H]32)c1	x	1	0	x	x
COc1ccc2c3c(n(C)c2c1)[C@H](CO)N(C(=O)Nc1ccc(F)cc1)CC31CCN(C(=O)NC2CCCC2)CC1	x	x	-1	x	x
Cc1ccc(Cl)cc1C1=CC(=O)C[C@H](c2ccc(F)cc2)C1	69*	-2	1	i	x
Cc1onc(-c2ccccc2)c1C(=O)N/N=C/c1cn(C)c2ccccc12	12	0	13*	i	22
CCOC(=O)C1=C(C)Nc2nnnn2C1c1ccc(OC)c(Br)c1 (stereo not drawn)	1	3	12*	0	25
C[C@@H]1CCCCO[C@H](CN(C)S(=O)(=O)c2cccs2)[C@H](C)CN([C@H](C)CO)C(=O)c2cc(NS(=O)(=O)c3ccccc3)ccc2O1	x	-2	-4	x	x
